# Measurements as given in PubChem BioAssay AID1159580 (chemical genetic matrix, 2015).
# Values joined by “and” are separate entries in the source; they are usually repeats but may differ in a detail not shown here. Equal entries are not always repeated. About 2,000 (36%) of roughly 5,500 compounds were called active. Not shown: some 18% with an inconclusive outcome. No stated cut-off is given here; in the data, active means normalized growth mostly below about 0.91 (no sharp cut-off); inconclusive means no clear call, values can overlap the other calls; inactive means mostly above about 0.92. The list shows a part of the results.
# Assay: chemical genetic growth profiling, strain panel (AID 1159580);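 further: tested at 20 µM; growth read once vehicle control cultures reached saturation at 30 °C; 1 = growth at the plate median or of vehicle wells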
# Settings: S. cerevisiae deletion strains, growth OD
compound,measurement,setting,value
CO/N=C(\C(=O)NC1C(=O)N2C(C(=O)O)=C(COC(N)=O)CSC12)c1ccco1 (stereo unspecified),normalized growth,"locus YAL021C, strain ccr4, stronger effect = lower value",0.988 (inactive)
same,normalized growth,"locus YAL026C, strain drs2, stronger effect = lower value",0.984 (inactive)
same,normalized growth,"locus YAL030W, strain snc1, stronger effect = lower value",0.977 (inactive)
same,normalized growth,"locus YBL061C, strain skt5, stronger effect = lower value",0.967 (inactive)
same,normalized growth,"locus YBR009C, strain hhf1, stronger effect = lower value",0.985 (inactive)
same,normalized growth,"locus YBR021W, strain FUR4, stronger effect = lower value",0.0938 (active)
same,normalized growth,"locus YBR023C, strain chs3, stronger effect = lower value",0.964 (inactive)
same,normalized growth,"locus YBR171W, strain sec66, stronger effect = lower value",0.958 (inactive)
same,normalized growth,"locus YBR229C, strain ROT2, stronger effect = lower value",0.0259 (active)
same,normalized growth,"locus YBR231C, strain swc5, stronger effect = lower value",0.971 (inactive)
same,normalized growth,"locus YBR279W, strain paf1, stronger effect = lower value",0.975 (inactive)
same,normalized growth,"locus YCL011C, strain gbp2, stronger effect = lower value",0.968 (inactive)
same,normalized growth,"locus YCL016C, strain dcc1, stronger effect = lower value",0.969 (inactive)
same,normalized growth,"locus YCL029C, strain bik1, stronger effect = lower value",0.0647 (active)
same,normalized growth,"locus YCL061C, strain MRC1, stronger effect = lower value",0.969 (inactive)
same,normalized growth,"locus YCL069W, strain vba3, stronger effect = lower value",0.977 (inactive)
same,normalized growth,"locus YCR088W, strain abp1, stronger effect = lower value",0.975 (inactive)
same,normalized growth,"locus YDL005C, strain med2, stronger effect = lower value",0.969 (inactive)
same,normalized growth,"locus YDL035C, strain GPR1, stronger effect = lower value",0.0509 (active)
same,normalized growth,"locus YDL040C, strain nat1, stronger effect = lower value",0.981 (inactive)
same,normalized growth,"locus YDL074C, strain BRE1, stronger effect = lower value",0.0872 (active)
same,normalized growth,"locus YDL101C, strain DUN1, stronger effect = lower value",0.0518 (active)
same,normalized growth,"locus YDL185W, strain tfp1, stronger effect = lower value",0.0709 (active)
same,normalized growth,"locus YDL192W, strain arf1, stronger effect = lower value",0.0602 (active)
same,normalized growth,"locus YDR001C, strain nth1, stronger effect = lower value",0.976 (inactive)
same,normalized growth,"locus YDR069C, strain doa4, stronger effect = lower value",0.988 (inactive)
same,normalized growth,"locus YDR101C, strain arx1, stronger effect = lower value",0.0636 (active)
same,normalized growth,"locus YDR137W, strain rgp1, stronger effect = lower value",0.945 (inactive)
same,normalized growth,"locus YDR159W, strain sac3, stronger effect = lower value",0.99 (inactive)
same,normalized growth,"locus YDR162C, strain NBP2, stronger effect = lower value",0.0497 (active)
same,normalized growth,"locus YDR195W, strain ref2",1 (inactive)
same,normalized growth,"locus YDR297W, strain sur2, stronger effect = lower value",0.972 (inactive)
same,normalized growth,"locus YDR318W, strain mcm21, stronger effect = lower value",0.062 (active)
same,normalized growth,"locus YDR334W, strain swr1, stronger effect = lower value",0.966 (inactive)
same,normalized growth,"locus YDR335W, strain msn5, stronger effect = lower value",0.975 (inactive)
same,normalized growth,"locus YDR388W, stronger effect = lower value",0.0594 (active)
same,normalized growth,"locus YDR392W, strain spt3, stronger effect = lower value",0.894 (inactive)
same,normalized growth,"locus YDR502C, strain sam2, stronger effect = lower value",0.057 (active)
same,normalized growth,"locus YEL003W, strain gim4, stronger effect = lower value",0.997 (inactive)
same,normalized growth,"locus YEL037C, strain rad23, stronger effect = lower value",0.967 (inactive)
same,normalized growth,"locus YEL061C, strain CIN8 (second series), stronger effect = lower value",0.976 (inactive)
same,normalized growth,"locus YEL061C, strain CIN8, stronger effect = lower value",0.0491 (active)
same,normalized growth,"locus YER015W, strain faa2, stronger effect = lower value",0.968 (inactive)
same,normalized growth,"locus YER016W, strain bim1, stronger effect = lower value",0.992 (inactive)
same,normalized growth,"locus YER110C, stronger effect = lower value",0.0738 (active)
same,normalized growth,"locus YER111C, strain swi4, stronger effect = lower value",0.976 (inactive)
same,normalized growth,"locus YER155C, strain BEM2 (second series), stronger effect = lower value",0.969 (inactive)
same,normalized growth,"locus YER155C, strain BEM2, stronger effect = lower value",0.0713 (active)
same,normalized growth,"locus YER167W, strain BCK2, stronger effect = lower value",0.0538 (active)
same,normalized growth,"locus YFR010W, strain ubp6, stronger effect = lower value",0.966 (inactive)
same,normalized growth,"locus YGL078C, strain dbp3, stronger effect = lower value",0.387 (active)
same,normalized growth,"locus YGL086W, strain mad1, stronger effect = lower value",0.0523 (active)
same,normalized growth,"locus YGL167C, strain pmr1, stronger effect = lower value",0.96 (inactive)
same,normalized growth,"locus YGL173C, strain kem1, stronger effect = lower value",0.969 (inactive)
same,normalized growth,"locus YGL227W, strain vid30, stronger effect = lower value",0.978 (inactive)
same,normalized growth,"locus YGL240W, strain doc1, stronger effect = lower value",0.989 (inactive)
same,normalized growth,"locus YGL248W, strain PDE1, stronger effect = lower value",0.0434 (active)
same,normalized growth,"locus YGL253W, strain hxk2, stronger effect = lower value",0.99 (inactive)
same,normalized growth,"locus YGR135W, strain pre9, stronger effect = lower value",0.0617 (active)
same,normalized growth,"locus YGR252W, strain gcn5, stronger effect = lower value",0.126 (active)
same,normalized growth,"locus YHR013C, strain ard1, stronger effect = lower value",0.964 (inactive)
same,normalized growth,"locus YHR027C, strain rpn1, stronger effect = lower value",0.978 (inactive)
same,normalized growth,"locus YHR030C, strain SLT2, stronger effect = lower value",0.0514 (active) and 1.05 (inactive)
same,normalized growth,"locus YHR079C, strain IRE1 (second series), stronger effect = lower value",0.0616 (active)
same,normalized growth,"locus YHR079C, strain IRE1, stronger effect = lower value",1.08 (inactive)
same,normalized growth,"locus YHR094C, strain hxt1, stronger effect = lower value",0.0582 (active)
same,normalized growth,"locus YHR129C, strain ARP1, stronger effect = lower value",0.056 (active)
same,normalized growth,"locus YHR142W, strain chs7, stronger effect = lower value",0.926 (inactive)
same,normalized growth,"locus YHR200W, strain rpn10, stronger effect = lower value",0.0599 (active)
same,normalized growth,"locus YIL066C, strain RNR3, stronger effect = lower value",0.0444 (active)
same,normalized growth,"locus YIL073C, strain SPO22, stronger effect = lower value",0.121 (active)
same,normalized growth,"locus YIL125W, strain kgd1, stronger effect = lower value",0.161 (active)
same,normalized growth,"locus YIR030C, strain dcg1, stronger effect = lower value",0.0751 (active)
same,normalized growth,"locus YJL092W, strain hpr5, stronger effect = lower value",0.98 (inactive)
same,normalized growth,"locus YJL095W, strain BCK1 (second series), stronger effect = lower value",0.98 (inactive)
same,normalized growth,"locus YJL095W, strain BCK1, stronger effect = lower value",0.0608 (active) and 1.03 (inactive)
same,normalized growth,"locus YJL115W, strain asf1, stronger effect = lower value",0.983 (inactive)
same,normalized growth,"locus YJL129C, strain trk1, stronger effect = lower value",0.971 (inactive)
same,normalized growth,"locus YJL134W, strain LCB3, stronger effect = lower value",0.0455 (active)
same,normalized growth,"locus YJL154C, strain vps35, stronger effect = lower value",0.971 (inactive)
same,normalized growth,"locus YJL164C, strain tpk1, stronger effect = lower value",0.977 (inactive)
same,normalized growth,"locus YJL166W, strain qcr8, stronger effect = lower value",0.962 (inactive)
same,normalized growth,"locus YJL168C, strain set2, stronger effect = lower value",0.0569 (active)
same,normalized growth,"locus YJL187C, strain SWE1 (second series), stronger effect = lower value",0.0486 (active)
same,normalized growth,"locus YJL187C, strain SWE1, stronger effect = lower value",0.971 (inactive)
same,normalized growth,"locus YJR043C, strain POL32, stronger effect = lower value",0.0695 (active)
